Assay outcomes: PubChem BioAssay, The Scripps Research Institute Molecular Screening Center
The list is not random: actives were taken first. Their share in the collection is about 4.5%.
ssDAF12 agonist: S. stercoralis DAF-12 nuclear receptor activators, primary screen, cell-based, luminescence, HEK293, GRIP1 co-expression, lit1-tk-luc; Nuclear hormone receptor DAF-12 (Strongyloides stercoralis); 370,000 compounds, 1% hits; HEK293 ssDAF-12/GRIP1 lit1-tk-luc reporter; % of 3 µM dafachronic acid response; activation, % at 6.8 µM; AID 652126, 2013;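 active = activation above the mean over all tested compounds plus 3 SD, cut at about 0.9% in these data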
DAX1 inh-1: DAX1 (NR0B1) inhibitors, primary screen, cell-based, HEK293, Gal4-DAX1, luciferase luminescence | HEK293 Gal4-DAX1 luciferase reporter | 340,000 compounds, 0.99% hits | Nuclear receptor subfamily 0 group B member 1 (Homo sapiens), P51843 | AID 504766, 2011 | inhibition, % at 6.75 µM;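 active = inhibition above the mean over all tested compounds plus 3 SD, cut at about 4.2% in these data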;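 note: inhibition shows as a rise in luminescence from relieved DAX1 repression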
Target sequence (P51843 207-470 limits assumed): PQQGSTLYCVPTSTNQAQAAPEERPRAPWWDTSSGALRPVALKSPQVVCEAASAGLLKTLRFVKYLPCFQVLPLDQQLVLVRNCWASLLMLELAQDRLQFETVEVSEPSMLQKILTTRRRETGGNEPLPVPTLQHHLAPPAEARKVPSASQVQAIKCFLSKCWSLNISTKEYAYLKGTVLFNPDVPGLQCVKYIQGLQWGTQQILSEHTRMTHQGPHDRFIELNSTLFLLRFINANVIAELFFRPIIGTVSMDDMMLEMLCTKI
DAX1 inh-2: DAX1 (NR0B1) inhibitors on StAR promoter, primary screen, cell-based, luminescence, SF-1 (NR5A1), full-length DAX-1; HEK293T StAR-luciferase reporter, SF-1/DAX-1 repression relief; inhibition, % at 6.8 µM; 370,000 compounds, 1.1% hits; AID 652010, 2013;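 active = inhibition above the mean over all tested compounds plus 3 SD, cut at about 3.6% in these data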;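 note: higher inhibition means more luminescence from relief of DAX-1 repression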
hgDAF12 agonist: H. glycines DAF-12 receptor agonists, primary screen, cell-based, luminescence, HEK293, GAL4 fusion, UAS-luciferase. Nuclear hormone receptor DAF-12 (Heterodera glycines), GAL4 fusion. HEK293 GAL4-hgDAF12 UAS-luciferase reporter, agonist luminescence; normalized to butyrate control. activation, % at 6.8 µM. 370,000 compounds, 1.8% hits;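 active = activation above a cutoff set at the mean of all screened compounds plus 3 SD, cut at about 10% in these data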
FXN GAA850 act: FXN promoter activators, primary screen, cell-based, luciferase luminescence, HEK293 lucGAA850; HEK293 lucGAA850 FXN promoter luciferase reporter, 24 h; percent of 10 µM SAHA response; activation, % at 6 µM; 360,000 compounds, 0.56% hits; AID 540364, 2011;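 active = activation above the average of all compounds screened plus 3 SD, cutoff fixed separately per campaign, cut at about 7.5% in these data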
hcDAF-12 act: H. contortus DAF-12 nuclear receptor activators, primary screen, cell-based, luminescence, HEK293, lit1-tk-luc reporter. activation, % at 6.8 µM. HEK293 hcDAF-12 lit1-tk-luc reporter; 0% DMSO, 100% Δ7-dafachronic acid. 370,000 compounds, 1.4% hits;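 active = activation above the mean of all tested compounds plus 3 SD, cut at about 5.5% in these data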
Of the large screens only hits and unclear results are named; the others gave an inactive call.

CCOC(=O)c1ccc(NC(=O)[C@@H]2CCC(=O)N2C2OC(=O)c3c2ccc(OC)c3OC)cc1 (stereo partly specified)	none (no result: DAX1 inh-1)
COC(=O)CCCC(=O)OC	DAX1 inh-1 4.3
CCC(C)(C(=O)NC1CCCCC1)N(Cc1cccs1)C(=O)c1ccccn1 (stereo unspecified)	none
NC(=O)c1ccc(NC(=O)COC(=O)CC2Sc3ccccc3NC2=O)cc1 (stereo unspecified)	ssDAF12 agonist 1.2
COc1ccc(/C=C/C(=O)NC(=S)Nc2cc3oc4ccccc4c3cc2OC)cc1	none
Cn1c(=N)n(CC(=O)O)c2ccccc21	none
CC1CCCCC1NC(=O)COC(=O)C12CC3CC(CC(Cl)(C3)C1)C2 (stereo unspecified)	DAX1 inh-1 6.0
CCCCc1nc2cc(C(=O)NCc3cc(C)n(C)n3)ccc2o1	hcDAF-12 act 6.2
O=C(CSc1ccsc1[N+](=O)[O-])NCCc1ccc(Cl)cc1	none
C[C@H]1[C@H](NC(=O)c2cccc(Cl)c2)CC[C@@]23CCCN2C(=O)CCC[C@@H]13	none (no result: DAX1 inh-1, DAX1 inh-2, FXN GAA850 act)
Cc1occc1C(=O)NN=C1C2CC3CC(C2)CC1C3	DAX1 inh-2 4.0
Cc1ccc(C(=O)Nc2nc(=O)n(C)s2)cc1	DAX1 inh-1 5.6
CC(C)C1C(=O)N(Cc2cn(CC3CCCCC3)nn2)CCS(=O)(=O)N1Cc1ccc(-c2ccc(Cl)nc2)cc1 (stereo unspecified)	DAX1 inh-2 4.4
CN(C=O)c1ccc(CSc2ccccc2)cc1	hgDAF12 agonist 12
COc1ccc([C@H]2C=C3CN(C(=O)OC(C)(C)C)S(=O)(=O)[C@H]3C[C@H]2OC(=O)c2ccc(C(F)(F)F)cc2)cc1	hcDAF-12 act 5.7
CCCCNC(=O)C[C@H]1C[C@@]2(C(=O)OC)C(=C[C@H](COCc3ccccc3)O[C@@H]2C)N(Cc2ccccc2)C1=O	none (no result: DAX1 inh-1, FXN GAA850 act)
Cc1ccc(NC(=O)Nc2cc(S(C)(=O)=O)ccc2Cl)cc1	none
O=C(N[C@H](Cc1ccccc1)C(=O)N1CCN(CC(=O)N2CCCC2)CC1)[C@H]1O[C@@H](n2ccc(=O)[nH]c2=O)[C@H](O)[C@@H]1O	none (no result: DAX1 inh-1, FXN GAA850 act)
COc1ccc(/C=N/NC(=O)CSCC(=O)Nc2ccccc2)cc1	DAX1 inh-1 5.0
Cc1ccccc1CS(=O)(=O)Cc1ccc(C(=O)Nc2cccc(Cl)c2F)o1	none (no result: DAX1 inh-1, FXN GAA850 act)
Cc1cc(Oc2ccccc2)nc(-c2ccccc2)n1	none
C[C@]12C(=O)N(c3ccc(Br)cc3)C(=O)N1[C@H]1c3ccccc3OC[C@@H]1[C@H]2c1ccccc1	hcDAF-12 act 5.8
Cc1ccccc1C(=O)NC(=S)Nc1ccccc1N1CCCC1	none
Cc1cc(CNC[C@H]2O[C@@H](n3ccc(=O)[nH]c3=O)[C@H](O)[C@@H]2O)no1	none (no result: DAX1 inh-1, FXN GAA850 act)
Cc1ccc(-n2c(COc3cccc(C)c3)n[nH]c2=S)cc1	DAX1 inh-1 4.8
O=CNc1cc(-c2cccc(F)c2)cn2c(-c3ccc(F)c(Cl)c3)cnc12	none (no result: DAX1 inh-1)
COc1cc(NC(=O)CSc2nc(C)cc(=O)[nH]2)cc(OC)c1	none (no result: DAX1 inh-1, FXN GAA850 act)
C(#CSCc1ccccc1)SCc1ccccc1	DAX1 inh-1 4.3
CC(C)CCn1c(CN2CCN(c3cccc(Cl)c3)CC2)nc2c1c(=O)n(C)c(=O)n2C	hgDAF12 agonist 12.8
S=C(Nc1ccccc1)Nc1ccc(Br)cn1	none
COC(=O)c1ccccc1NC(=O)CS(=O)(=O)Cc1nc(-c2ccc(C)cc2)oc1C	ssDAF12 agonist 1.1
COC(=O)[C@]12C[C@H](CC(=O)N3CCN(C(=O)C4CC4)CC3)C(=O)N(Cc3ccc(Cl)cc3Cl)C1=C[C@H](C1CCCC1)O[C@@H]2C	none (no result: DAX1 inh-1, FXN GAA850 act)
NC(=O)CCn1c(C(=O)c2cccc([N+](=O)[O-])c2)c2ccccc2[n+]1[O-]	ssDAF12 agonist 1.1
O=C(N/N=C/C1CCCCC1)c1cc(Cl)ccc1O	none
S=c1[nH]nc(-c2cc(-c3ccco3)[nH]n2)n1-c1ccccc1Cl	none
O=C(O)CCc1ccc(S(=O)(=O)Nc2ccccc2C(=O)NCCc2ccccc2)cc1	ssDAF12 agonist 1.0
Cc1cc(C)n(C(=O)Cn2nc(C)c(Cl)c2C)n1	DAX1 inh-1 4.5
COc1ccc(C(=O)N/C(=C\c2ccco2)C(=O)OCc2ccco2)cc1	DAX1 inh-1 5.5
O=[N+]([O-])c1ccccc1/C=C\C=N\N1CCN(c2ccccc2)CC1	none
O=C(O)c1cccc(-c2csc(C(O)c3ccc(F)cc3)n2)c1 (stereo unspecified)	DAX1 inh-2 4.2 (no result: DAX1 inh-1)
COc1ccc(C(=O)Nc2ccc3ccccc3n2)cc1OC	DAX1 inh-1 4.8
COC(=O)[C@@]1(OC(C)=O)CC(OC(C)=O)[C@H](OC(C)=O)[C@H](OC(C)=O)C1Br (stereo partly specified)	none (no result: DAX1 inh-1, DAX1 inh-2, FXN GAA850 act)
COc1ccccc1N(C)S(=O)(=O)c1ccc(C(=O)NCc2ccccc2CN2CCCC2)cc1	DAX1 inh-2 4.2
c1ccc2c(c1)oc1c(Nc3ccc4c(c3)OCO4)ncnc12	hgDAF12 agonist 12.5
COCCn1c(SCC(=O)N2CC(C)OC(C)C2)nc2c([nH]c3ccccc32)c1=O (stereo unspecified)	hcDAF-12 act 5.9
O=C(C(=O)N1CCN(S(=O)(=O)c2cccc3ccccc23)CC1)c1cccc(C(F)(F)F)c1	none (no result: DAX1 inh-1, FXN GAA850 act)
Cc1cc(C)n2nc(SCc3nc4ccccc4[nH]3)nc2n1	DAX1 inh-1 4.5
COc1ccc(-c2cc(-c3nnc(SCC(=O)Nc4cccc(Cl)c4C)n3N)[nH]n2)cc1	none (no result: DAX1 inh-1, FXN GAA850 act)
COc1ccccc1C(=O)NC1CCCCN(Cc2cccc(C(F)(F)F)c2)C1=O (stereo unspecified)	hgDAF12 agonist 18.5 (no result: DAX1 inh-1, FXN GAA850 act)
CC(C)(C)OC(=O)NCc1cc(F)ccc1/C=C/S(=O)(=O)NCc1ccccc1	none (no result: DAX1 inh-1, FXN GAA850 act)
C=CCOC(=O)C1=C(C)NC(SCC(=O)Nc2nccs2)=C(C#N)C1c1cccs1 (stereo unspecified)	none
O=C(Nc1nccs1)c1cccnc1	none
COC(=O)[C@H]1C[C@@]2(Oc3ccc(Br)cc3)c3ccccc3N(C(=O)OC(C)(C)C)[C@H]2N1C(=O)OC(C)(C)C	none (no result: DAX1 inh-1, FXN GAA850 act)
O=C1C=C(O)c2c(O)cc(O)c(O)c2C1=O	DAX1 inh-1 5.2
c1csc(-c2nc3ccccc3[nH]2)c1	none
CSc1c(CC(=O)Nc2ccccc2)n(C)c2ccccc12	none
